Assay [1] can be described thus: qHTS assay to identify small molecule agonists of the RXR signaling pathway - cell viability counter screen (AID 1159529).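 Note: HEK 293T cells carrying an RXR-alpha UAS beta-lactamase reporter; series mostly up to about 77 µM; nearly all actives have a fitted effect of over 50% in size.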 A digest of the protocol: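 Same-well viability check after the LiveBLAzer FRET read: CellTiter-Glo added, luminescence measured after 30 min at room temperature. Reporter HEK 293T cells had been treated with compounds for 16 hr following a 5 hr preincubation.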
A general note: In qHTS, concentration-response curves come from the screen itself.

Assay [2] can be described thus: qHTS assay to identify small molecule antagonists of the retinoid acid receptor (RAR) signaling pathway - cell viability counter screen (AID 1159551). Note: nearly all actives have a fitted effect of over 35% in size. Note: potency is the fitted concentration of half-maximal effect. A digest of the protocol: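 Viability of C3RL4 cells is quantified from ATP by luminescence after 6 h treatment at 37 C with compounds and 1 uM retinol.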
Assay [3] in a line: qHTS assay to identify small molecule antagonists of the estrogen related receptor (ERR) signaling pathway from Tox21 library - cell viability counter screen (AID 1224834). Note: nearly all actives have a fitted effect of over 30% in size. Note: potency is the fitted concentration of half-maximal effect. A digest of the protocol: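 In this quantitative HTS format, ERR cells receive compounds in DMSO and are incubated for 17.5 h at 37 C. Live-cell protease activity is then detected with CellTiter-Fluor.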
The nature of assay [4]: qHTS assay to identify small molecule agonists of the retinoic acid receptor (RAR) signaling pathway (AID 1159553). Note: potency is the fitted concentration of half-maximal effect. A digest of the protocol: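 Compounds dissolved in DMSO were pinned onto C3RL4 cells seeded the previous day, and plates were held 6 hr at 37 C. RARE-driven luciferase output was then read by luminescence.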
Assay [5] is described as follows: qHTS assay to identify small molecule antagonists of the retinoic acid receptor (RAR) signaling pathway (AID 1159552; note: nearly all actives have a fitted effect of over 50% in size; note: potency is the fitted concentration of half-maximal effect). A digest of the protocol: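 Readout: luciferase luminescence, 30 min post-reagent at RT. Setup: C3RL4 RARE reporter cells, compounds plus retinol 1 uM final, 6 hr incubation at 37 C and 5% CO2.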
Assay [6] can be described thus: qHTS assay to identify small molecule antagonists of the estrogen related receptor signaling pathway with the pleiotropic PPARgamma coactivator (PGC) cell viability counter screen (AID 1224822;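 note: series mostly up to about 46 µM; viability read after 17.5 h compound exposure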). The procedure, abridged: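 Viable cell signal (CellTiter-Fluor, 30 min, 37 C/5% CO2) was measured in PGC/ERR cells after a 17.5 h compound incubation.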
Assay [7] is described as follows: qHTS assay to identify small molecule antagonists of the estrogen related receptor (ERR) signaling pathway (AID 1224819;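 note: luminescence from an ERR-driven luciferase reporter measured with One-Glo reagent; series mostly up to about 46 µM; nearly all actives have a fitted effect of over 50% in size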). A digest of the protocol: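 ERR reporter cells were plated at 2,000 cells/well and left 6 h at 37 C/5% CO2 before pin-tool transfer of compounds in DMSO. After 18 h at 37 C, One-Glo was added and luminescence was read 30 min later at room temperature.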

Assay [8] can be described thus: qHTS assay to identify small molecule agonists of the estrogen related receptor (ERR) signaling pathway (AID 1224820). The procedure, abridged:
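An ERR cell line provided by NTP was seeded at 2,000 cells per well and allowed to settle for 6 h before compounds in DMSO were added. After 18 h at 37 C, luciferase activity was measured by One-Glo luminescence.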

Assay [9] is described as follows: qHTS assay to identify small molecule agonists of the estrogen related receptor signaling pathway with the pleiotropic PPARgamma coactivator (PGC) (AID 1224823). A digest of the protocol:
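Compounds dissolved in DMSO are added by pin tool to PGC/ERR cells that have settled for 6 h, and incubation continues 18 h at 37 C. Reporter output is measured as One-Glo luminescence.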

The record followed here is PubChem BioAssay (Tox21).

Structures are written as SMILES. Results filed as inconclusive are left out. A number with no mark means an inactive call. Active and inactive are the calls of the source. Calls come from the whole dose curve; as a rule, active = well fitted curve in the direction sought with a large enough effect in the repeat runs; inconclusive = weak or mixed curves; inactive = no such curve, though single readings can be large; an effect the other way counts as inactive or inconclusive.
% is set by controls: 0 for no effect and ±100 for the full control effect.

As to `CC(=O)CCC(C)=O`, the Potency result in assay [1], in assay [2] and in assay [3] was “inactive” each time.
With `CC1(C)CCC(Cc2ccc(Cl)cc2)C1(O)Cn1cncn1` (configuration not stated), in assay [2], the Potency result was “inactive”.
For the compound `C[C@]12CC[C@H]3[C@@H](CCC4=CC(=O)CC[C@@H]43)[C@@H]1CC[C@@H]2OC(=O)CCC1CCCCC1`, the Potency entry in assay [1], in assay [2], in [4] and in assay [3] was “inactive” each time.
In the case of `CCOC(=O)[C@]1(c2ccccc2)Oc2ccccc2[C@@H]1N`, the Potency result in assay [1], in assay [2], in assay [5], in assay [4] and in [3] was “inactive” each time.
On to `CCOc1ccc(C(C)(C)COCc2cccc(Oc3ccccc3)c2)cc1`, for which the Potency entry in assay [1], in assay [2] and in assay [3] was “inactive” in each case.
Regarding `CO/C=C(/C(=O)OC)c1ccccc1COc1cccc(C(F)(F)F)n1`, the Potency entry in [1] and in assay [4] was “inactive” in each case.
For the compound `O=C(NC(=O)c1c(F)cccc1F)Nc1cc(Cl)c(Oc2ncc(C(F)(F)F)cc2Cl)c(Cl)c1`, the Potency result in [1], in assay [2] and in assay [3] was “inactive” each time.
As for `O=C(NC(=O)c1c(F)cccc1F)Nc1ccc(OC(F)(F)C(F)OC(F)(F)F)c(Cl)c1` (configuration not stated), the Potency result in [2] was “inactive”.
Take `CCOP(=S)(OCC)SCSCC`: the Potency result in assay [1], in assay [2] and in assay [3] was “inactive” throughout.
For `O=C(OC1CCCCC1)c1ccccc1C(=O)OC1CCCCC1`, in [2], the Potency entry is “inactive”.
As for `CCOC(=O)COc1cc(-c2nn(C)c(OC(F)F)c2Cl)c(F)cc1Cl`, the Potency entry in [1], in assay [2], in assay [5], in [4] and in assay [3] was “inactive” each time.
For `O=C1c2ccccc2C(=O)C1C(=O)C(c1ccccc1)c1ccccc1`, the Potency entry in assay [1], in [2], in assay [5], in assay [4] and in assay [3] was “inactive” in each case.
`CCOP(=O)(OCC)O/C(=C/Cl)c1ccc(Cl)cc1Cl`: the Potency result in assay [1], in assay [2] and in [4] was “inactive” each time.
For the compound `COC(=O)C(C)N(C(=O)Cc1ccccc1)c1c(C)cccc1C` (configuration not stated), the Potency result in assay [2] and in [5] was “inactive” in each case.
For the compound `BrCC(Br)C1CCC(Br)C(Br)C1` (configuration not stated), the Potency result in [1], in assay [2], in assay [4] and in [3] was “inactive” throughout.
Consider `CC(C)(C)C(O)C(Oc1ccc(Cl)cc1)n1cncn1` (configuration not stated), for which the Potency result in assay [1], in assay [2], in assay [4] and in [6] was “inactive” throughout.
Consider `BrCCCCBr`, for which the Potency result in [1], in assay [2], in [5], in assay [4] and in assay [3] was “inactive” each time.
Regarding `CO[C@@H]1[C@H](OC(=O)NC(=O)CCl)CC[C@]2(CO2)[C@H]1[C@@]1(C)O[C@@H]1CC=C(C)C`, the activity change, negative = cytotoxicity in [1] was -19.4% [at 15.8 µM]; in assay [2], 2.96% [at 19 µM]. For the same compound, the activity, negative = inhibition in [5] was 1.57% [at 19 µM]. Also, in assay [4], the Potency entry was “inactive”. Moreover, the viability change, negative = cytotoxic in assay [3] is -3.88% [at 19 µM].
In the case of `O=S1(=O)OC(c2cc(Br)c(O)c(Br)c2)(c2cc(Br)c(O)c(Br)c2)c2ccccc21`, the Potency result in assay [1] was “inactive”. Moreover, the Potency in assay [2] is 19.9 µM (active); in assay [5], 25 µM (active); in assay [3], 25 µM (active).
On to `O=C(N[C@H](c1ccccc1)[C@@H]1CN2CCC1CC2)c1c(Cl)ccc(C(F)(F)F)c1Cl`, for which the Potency result in assay [1] and in assay [2] was “inactive” each time. In addition, the Potency in assay [3] was 49.3 µM (active).
With `Clc1ccc(C(OCCN2CCCCC2)c2ccccc2)cc1` (configuration not stated), the Potency result in [2] is “inactive”.
As to `CC(C)(CCl)C(=O)Cl`, the Potency entry in [1], in assay [2], in [5] and in [3] was “inactive” each time.
For `CNP(=O)(OC)Oc1ccc(C(C)(C)C)cc1Cl` (configuration not stated), the Potency result in assay [2], in assay [5], in assay [4] and in [3] was “inactive” throughout.
Regarding `CCCN(CC1CC1)c1c([N+](=O)[O-])cc(C(F)(F)F)cc1[N+](=O)[O-]`, the Potency result in assay [2], in [4] and in assay [3] was “inactive” in each case.
As for `CCC(C)(NC(=O)c1cc(Cl)c(C)c(Cl)c1)C(=O)CCl` (configuration not stated), the values for the Potency in [5] and in assay [3] were 4.89 µM (active) and 24.5 µM (active), respectively.
Turning to `CC(C)N(C(=O)COc1nnc(C(F)(F)F)s1)c1ccc(F)cc1`, the Potency result in assay [2], in assay [5] and in assay [3] was “inactive” throughout.
Turning to `COc1nn(CSP(=S)(OC)OC)c(=O)s1`, the Potency entry in assay [2] and in assay [6] was “inactive” in each case.
Consider `CCCCC(CC)COP(=O)(Oc1ccccc1)Oc1ccccc1` (configuration not stated), for which the Potency entry in [2], in [5] and in assay [4] was “inactive” in each case.
Regarding `OCCCBr`, the Potency result in assay [2], in assay [5], in assay [4], in assay [6] and in assay [3] was “inactive” each time. In addition, the call in [7], in assay [8] and in assay [9] was inactive.
Consider `O=NN1CCCCCC1`, for which the Potency result in [2], in assay [5], in assay [4] and in [3] was “inactive” in each case.
For the compound `COCC(C)N(C(=O)CCl)c1c(C)csc1C` (configuration not stated), the Potency entry in [2] and in [3] was “inactive” each time.
With `CCCN(CCC)c1c([N+](=O)[O-])cc(S(C)(=O)=O)cc1[N+](=O)[O-]`, the Potency result in assay [2] and in assay [4] was “inactive” in each case.
Turning to `O=C=Nc1ccc(Cl)cc1`, the Potency result in assay [2] and in [5] was “inactive” throughout. In [4], the Potency was 24.3 µM (active).
`NCCCNCCCN`: the Potency result in assay [2] and in assay [3] was “inactive” each time.
Turning to `CO/N=C(/C(=O)OC)c1ccccc1COc1ccccc1C`, in assay [5], the Potency is 7.7 µM (active). Further, the Potency result in [4] and in assay [3] was “inactive” throughout.
As to `CCCN(CCCl)c1c([N+](=O)[O-])cc(C(F)(F)F)cc1[N+](=O)[O-]`, the Potency result in assay [2], in assay [4] and in assay [3] was “inactive” in each case.
On to `CCOP(=S)(OCC)Oc1cc(Cl)c(Br)cc1Cl`, for which the Potency entry in assay [2], in assay [5], in assay [4] and in [3] was “inactive” throughout.
With `N#Cc1cc(I)c(O)c(I)c1`, the Potency result in assay [2] and in [4] was “inactive” in each case. Further, in [5], the Potency was 68.6 µM (active).
